# ALOX12 inh = inhibitors of human 12S-lipoxygenase ALOX12; P18054; purified 12hLO, xylenol orange hydroperoxide absorbance; Potency, µM (series often up to 108 µM), for the others: at the highest dose activity change, negative = inhibition, actives largely listed as inhibitors; 580,000 compounds, 1.1% hits; AID 1671190; also: potency is read from the fitted curve at half-maximal effect; % is scaled to controls: 0 for no effect and ±100 for the full control effect
#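 Purified human 12hLO (150 nM final) in 25 mM Hepes, 0.01% Triton X-100, pH 7.0 was preincubated 15 min at room temperature with compound. Then 40 uM arachidonic acid was added, 30 min. Hydroperoxide was read by Fe-XO absorbance ratio 573/405 nm.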
# Nrf2 block = Nrf2 pathway inhibition. 360,000 compounds, 2.1% hits. Potency, µM (series often up to 46 µM), for the others: at the top dose activity change, negative = inhibition, actives largely listed as inhibitors. A549 ARE-Fluc reporter, luciferase luminescence, 18-24 h; also: potency is read from the fitted curve at half-maximal effect; % is scaled to controls: 0 for no effect and ±100 for the full control effect; nearly all actives have a fitted effect of over 60% in size
#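 Cells were seeded and rested 2 h, then exposed to compounds for 18-24 h. CellTiter-Fluor was read first as a viability measure. BugLite was added 15 min before the final luminescent read of ARE-luciferase activity in A549 cells.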
# IDH1 R132H inh = inhibitors of human mutant IDH1 R132H; O75874; IDH1-R132H enzyme, NADPH consumption, diaphorase/resazurin fluorescence; Potency, µM (doses to about 76.6 µM), inactives show at the top dose activity change, negative = inhibition, hits mostly inhibitors; 390,000 compounds, 0.093% hits; also: potency is read from the fitted curve at half-maximal effect; % is scaled to controls: 0 for no effect and ±100 for the full control effect; nearly all actives have a fitted effect of over 65% in size
# Target sequence (O75874 whole entry R132H, stated change not applied): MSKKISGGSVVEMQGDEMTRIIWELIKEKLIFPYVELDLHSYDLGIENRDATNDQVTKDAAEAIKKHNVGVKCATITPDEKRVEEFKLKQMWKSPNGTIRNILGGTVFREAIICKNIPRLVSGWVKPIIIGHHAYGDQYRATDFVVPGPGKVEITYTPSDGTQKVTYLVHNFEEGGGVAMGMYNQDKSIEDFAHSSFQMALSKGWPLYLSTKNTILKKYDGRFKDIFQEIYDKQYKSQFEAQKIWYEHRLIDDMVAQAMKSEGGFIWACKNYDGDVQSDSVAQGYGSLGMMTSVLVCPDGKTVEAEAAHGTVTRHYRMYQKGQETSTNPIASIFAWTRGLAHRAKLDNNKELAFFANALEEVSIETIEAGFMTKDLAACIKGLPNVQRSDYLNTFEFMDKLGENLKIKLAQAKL
#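 IDH1-R132H (0.5 ug/mL) preincubated 30 min with compound, then NADPH (0.016 mM) and alpha-KG (2 mM) added; 80 min at RT, pH 7.5. Remaining NADPH coupled via diaphorase/resazurin to fluorescence (540/590 nm); concentration-response curves normalized to no-enzyme control.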
# Nrf2 activator = activates Nrf2 signaling | AREc32 ARE-luciferase reporter (MCF7-derived line), luminescence, 24 h | Potency, µM (doses to about 46.1 µM), without a hit: at the top dose activation, hits mostly activators | 410,000 compounds, 0.31% hits; also: potency is read from the fitted curve at half-maximal effect; % of control where 0% means no effect; nearly all actives have a fitted effect of over 65% in size
#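 AREc32 cells carrying an ARE-driven firefly luciferase, 1000 cells/well in OPTI-MEM with 5% FBS, dosed after overnight attachment and incubated 24 hr at 37 deg C. Steady-Glo luminescence read after 30 min at RT.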
# LDHA inh = inhibitors of human lactate dehydrogenase A. P00338. purified LDHA, NADH/diaphorase-resazurin fluorescence; stronger effect = lower value. activity change, % (values are at about 110 or 230 µM). 480,000 compounds, 0.15% hits. AID 1347041; in the data active = activity change below about -30%; inconclusive = mostly about -25% to -30%;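 also: plate controls were DMSO wells for no effect and wells without enzyme for full effect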
#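 LDH5 2 nM; NADH 0.06 mM, pyruvate 0.2 mM; 200 mM Tris pH 7.4, EDTA, Tween-20; 5 min RT. Detection: diaphorase 0.133 mg/mL + resazurin 37 µM, fluorescence ex540/em590 at 0 and 20 min; normalized to enzyme-free and DMSO wells.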
# A549 tox = kills or reduces viability of A549 cells in Nrf2 counter-screen; AID 504648; A549 ARE-Fluc cells, CellTiter-Fluor viability, 18-24 h; Potency, µM (series often up to 46 µM), for the others: at the highest dose activity change, negative = cytotoxicity, most hits filed as inhibitors; 390,000 compounds, 0.16% hits; also: potency is read from the fitted curve at half-maximal effect; % is scaled to controls: 0 for no effect and ±100 for the full control effect
#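 A549 ARE_Fluc cells in 5% FBS OPTI-MEM were exposed to compounds in concentration-response for 18-24 h at 37 deg C. Viability was read by CellTiter-Fluor fluorescence (Ex 405/Em 525) after 30 min, before the luciferase read.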
# * hit, by the source's call; ? = inconclusive; . = no result shown; [ ] = remark or other dose. An excerpt weighted towards active compounds, which were near 2.7% of everything screened. Unless noted, calls follow the shape of the dose curve; as a rule, active = well fitted curve in the direction sought with a large enough effect; inconclusive = small, poorly fitted or top-dose-only effect, or another doubt; inactive = no such curve, though single readings can be large; an effect the other way counts as inactive or inconclusive.
SMILES,ALOX12 inh,Nrf2 block,IDH1 R132H inh,Nrf2 activator,LDHA inh,A549 tox
CC(C)CN1Cc2ccccc2-n2ccnc2C12CCN(C(=O)c1ccccn1)CC2,9%,.,.,.,.,.
COc1cc2c(cc1CCc1ccccc1)N(C(=O)C1CCC(C)CC1)CC21CCN(C(C)=O)CC1 (stereo not given),-11%,.,.,.,.,.
C[C@]12CCC3C(CC[C@H]4C[C@@H](O)CC[C@]34C)[C@H]1C=CC2=O (stereo not given in full),-1%,?,5%,22µM*,1,-1%
COC(=O)C1=C(c2ccccc2OCc2ccccc2)C[C@@H]2CC[C@H]1N2C(=O)NCc1ccc(C(C)(C)C)cc1,-6%,21µM*,-7%,-1%,-1,-12%
COC(=O)C1=C(c2ccc(-c3ccccc3)c(F)c2)C[C@@H]2CC[C@H]1N2C(=O)N1CCC(C)CC1,-26%,16µM*,2%,1%,-1,-7%
CC(=O)O[C@H]1C[C@@H]2OC3C=C(C)CCC3(C)[C@@]1(C)[C@@]21CO1 (stereo not given in full),-4%,6.5µM*,-2%,-2%,-7,.
Cc1cccn2c(CC(=O)N3CCN(C)[C@@H]4CS(=O)(=O)C[C@@H]43)cnc12,19%,.,.,.,.,.
COC[C@H]1OC(=O)c2coc3c2[C@@]1(C)C1=C(C3=O)[C@@H]2CCC(=O)[C@@]2(C)C[C@H]1OC(C)=O,-13%,3.7µM*,2%,?,26,16µM*
CC(=O)Nc1ccc(-c2ccc(=O)n3c2[C@@H]2C[C@@H](CN(C(=O)c4ccco4)C2)C3)cc1,15%[176 µM],.,.,.,.,.
COCOC1CCC2C3CCC4=CC(=O)CCC4=C3C=CC12C (stereo not given),25µM*,20%,11%,?,32,1%
C=C1C(=O)OC2CC(C)C3C=CC(=O)C3(C)C(O)C12 (stereo not given),.,5.8µM*,6%,-3%,-1,10µM*
CN1C(=O)C(=Cc2ccccc2Oc2ccc(Cl)cc2)C(=O)N(C)C1=O,?,-18%,0%,0%,-5,0%
Cc1ccc(S(=O)(=O)Oc2ccccc2C=C2C(=O)N(C)C(=O)N(C)C2=O)cc1,45µM*,9%,0%,3%,-14,-3%
C#C[C@H]1CN2CC[C@H]1C[C@@H]2CNC(=O)c1ccc(F)c(Cl)c1,-1%[176 µM],.,.,.,.,.
Cc1ccncc1C(=O)N1[C@H]2CC[C@@H]1c1cnc(-c3ccccc3)nc1C2,49%,.,.,.,.,.
COc1cc(-c2nc3ccc(Cl)cn3c2Nc2ccc3c(c2)OCCO3)ccc1O,7.9µM*,?,-12%,20%,6,-18%
C=C[C@H]1CN2CC[C@H]1C[C@@H]2CNC(=O)c1ccc(F)c(Cl)c1,55%[176 µM],.,.,.,.,.
C=C(Cl)CN1CCN(c2cccc(C(F)(F)F)c2)CC1,-2%,.,.,.,7,.
Nc1ccc2ccccc2c1,?,?,17%,4%,22,-1%
C[C@]12CC[C@H](OS(=O)(=O)O)CC1=CC[C@@H]1[C@@H]2CC[C@]2(C)C(=O)CC[C@@H]12,5%,-12%,-9%,0%,-10,2%
COC(=O)C1=C(c2ccc(F)cc2OCc2ccccc2)C[C@@H]2CC[C@H]1N2C(=O)NCc1ccc(C)cc1,-6%,15µM*,2%,0%,-5,?
CCCNC(=O)OC[C@H]1C[C@@H]2CCN1C[C@@H]2c1cc(-c2ccc3ccccc3c2)nn1C,4%[176 µM],.,.,.,.,.
Cc1nc(-c2ccco2)cc([C@H]2CN3CC[C@H]2C[C@@H]3CNC2CCOCC2)n1,23%[176 µM],.,.,.,.,.
COc1ccc(-c2cc([C@H]3CN4CC[C@H]3C[C@@H]4CNCc3ccccn3)n(C)n2)cc1,75%[176 µM],.,.,.,.,.
O=C1NC(=O)N(Cc2ccccc2)C(=O)/C1=C\C=C\c1ccco1,40µM*,26µM*,?,?,0,?
SMILES,ALOX12 inh,Nrf2 block,IDH1 R132H inh,Nrf2 activator,LDHA inh,A549 tox
COc1ccc(CNCCc2c(C)[nH]c3ccc(OC)cc23)c(F)c1,1.6µM*,.,.,.,-1,.
C=C[C@H]1CN2CC[C@H]1C[C@@H]2CNC(=O)c1ccc(C#N)cc1,64%[176 µM],.,.,.,.,.
Cc1ccc(N2C(=O)NC(=O)/C(=C\C=C\c3ccco3)C2=O)cc1C,40µM*,-4%,-5%,?,-4,-14%
CC[C@H]1CN2CC[C@H]1C[C@@H]2CNS(=O)(=O)c1ccc(Cl)cc1,32%[176 µM],.,.,.,.,.
O=C(CN1CCN(c2ncc(C(F)(F)F)cc2Cl)CC1)N1CCN(c2ncc(C(F)(F)F)cc2Cl)CC1,-26%,11µM*,8%,0%,2,?
COCCNC(=O)[C@H]1CN2CCC1C[C@@H]2Cn1cc(CSc2ccccc2)nn1 (stereo not given in full),12%[176 µM],.,.,.,.,.
CC(C)C(=O)N1[C@H]2CC[C@@H]1c1cnc(-c3ccc(F)cc3)nc1C2,17%,.,.,.,.,.
CCCNC(=O)OC[C@H]1C[C@@H]2CCN1C[C@@H]2c1cc(-c2ccccc2OC)nc(C)n1,18%[176 µM],.,.,.,.,.
COc1ccc(N2C(=O)/C(=C/c3ccc(C)o3)C(=O)NC2=S)cc1,13µM*,0%,-14%,8%,-5,-5%
N#Cc1cn(C2OC(CO)C(O)C2O)c2ncnc(N)c12 (stereo not given),-26%,?,5%,-1%,-12,?
COC(=O)C1=C(c2ccc(F)cc2OCc2ccccc2)C[C@@H]2CC[C@H]1N2C(=O)NCc1ccc([N+](=O)[O-])cc1,?,?,13%,1%,-5,-8%
Cc1cc(/C=C2\C(=O)NC(=O)N(c3cccc(F)c3)C2=O)c(C)n1-c1ccc(C(=O)O)c(Cl)c1,7.9µM*,0%,1%,1%,0,-6%
Cc1cccc(N2C(=O)/C(=C/c3ccc(CN(CCC#N)S(C)(=O)=O)o3)C(=O)NC2=S)c1,13µM*,.,-1%,-1%,11,-2%
Cc1cc(/C=C2\C(=O)NC(=O)N(Cc3ccco3)C2=O)c(C)n1-c1ccc(O)cc1,35µM*,-7%,10%,0%,-2,-5%
COc1ccc(CCNc2nc3c(c(=O)n(C)c(=O)n3C)n2Cc2ccc(F)cc2)cc1OC,-25%,16µM*,-5%,5%,-6,-14%
CC1CC(C)(O)CC(C(O)CC2CC(=O)NC(=O)C2)C1=O (stereo not given),1%,0.58µM*,0%,0%,-11,?
CCN(CC)C(=O)c1ccc(NC(=O)c2cc(-c3ccco3)nc3ccccc23)cc1,32µM*,.,.,.,18,.

# Screening data: PubChem BioAssay, National Center for Advancing Translational Sciences (NCATS)
